How the values were obtained:
Experiment in all cases: log2 ratio of Biotin-Ahx-Ub-VS probe labelling (fragment/DMSO); higher = less target engagement (more negative = stronger competition), active = hit call of the paper (q ≤ 0.05, log2 ratio ≤ -1)
Details in all cases: compound concentration: 200 uM; treatment time: 3 h
USP34 = USP34 (UniProt Q70CQ2)
Outline: (§1)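 Fragment (200 µM) or vehicle was incubated for 3 h with triplicate HEK293T lysate samples of 495 µg, which were then treated with Biotin-Ahx-Ub-VS at 0.5 µM final for 1 h. Labelled DUBs were enriched on NeutrAvidin, digested with LysC and trypsin, and analysed by diaPASEF LC-MS/MS. Values are average log2 fragment/vehicle ratios from an unpaired t-test on global-median-normalised Spectronaut label-free quantities, using proteins with ≥2 unique peptides.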

USP36 = target: T1, USP36 (UniProt Q9P275)
T1 sequence (whole entry): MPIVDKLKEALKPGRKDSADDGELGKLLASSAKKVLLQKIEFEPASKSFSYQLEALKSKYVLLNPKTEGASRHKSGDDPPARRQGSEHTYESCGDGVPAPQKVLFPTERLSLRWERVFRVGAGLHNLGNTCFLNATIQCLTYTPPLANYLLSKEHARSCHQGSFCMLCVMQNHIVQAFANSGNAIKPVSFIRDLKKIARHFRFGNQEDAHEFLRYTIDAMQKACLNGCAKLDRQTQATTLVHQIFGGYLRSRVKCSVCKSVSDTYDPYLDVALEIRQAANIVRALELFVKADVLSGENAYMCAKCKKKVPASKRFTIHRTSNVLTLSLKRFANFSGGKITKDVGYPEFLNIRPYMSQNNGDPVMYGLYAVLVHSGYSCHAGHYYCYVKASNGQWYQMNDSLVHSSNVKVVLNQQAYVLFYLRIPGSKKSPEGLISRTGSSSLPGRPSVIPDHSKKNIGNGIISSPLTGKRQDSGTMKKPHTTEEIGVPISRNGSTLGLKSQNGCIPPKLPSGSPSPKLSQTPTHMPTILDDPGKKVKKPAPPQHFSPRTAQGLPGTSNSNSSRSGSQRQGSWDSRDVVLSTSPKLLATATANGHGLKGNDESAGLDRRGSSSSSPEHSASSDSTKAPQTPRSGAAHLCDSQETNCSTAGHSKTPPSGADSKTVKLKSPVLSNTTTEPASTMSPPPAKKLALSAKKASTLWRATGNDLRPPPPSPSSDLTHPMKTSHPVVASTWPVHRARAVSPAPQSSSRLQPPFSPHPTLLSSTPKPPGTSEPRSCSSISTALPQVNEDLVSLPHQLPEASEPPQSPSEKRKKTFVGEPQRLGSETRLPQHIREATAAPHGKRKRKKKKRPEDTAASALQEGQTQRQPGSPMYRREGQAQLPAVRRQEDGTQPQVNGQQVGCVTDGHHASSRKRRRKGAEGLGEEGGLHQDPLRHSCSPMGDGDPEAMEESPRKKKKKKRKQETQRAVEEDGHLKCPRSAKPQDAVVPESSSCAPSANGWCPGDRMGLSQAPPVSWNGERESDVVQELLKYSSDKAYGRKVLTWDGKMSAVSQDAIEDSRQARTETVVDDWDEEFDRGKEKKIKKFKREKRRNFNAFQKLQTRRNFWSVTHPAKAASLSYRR
Outline: as §1

USP38 = target: T2, USP38 (UniProt Q8NB14)
T2 sequence (whole entry): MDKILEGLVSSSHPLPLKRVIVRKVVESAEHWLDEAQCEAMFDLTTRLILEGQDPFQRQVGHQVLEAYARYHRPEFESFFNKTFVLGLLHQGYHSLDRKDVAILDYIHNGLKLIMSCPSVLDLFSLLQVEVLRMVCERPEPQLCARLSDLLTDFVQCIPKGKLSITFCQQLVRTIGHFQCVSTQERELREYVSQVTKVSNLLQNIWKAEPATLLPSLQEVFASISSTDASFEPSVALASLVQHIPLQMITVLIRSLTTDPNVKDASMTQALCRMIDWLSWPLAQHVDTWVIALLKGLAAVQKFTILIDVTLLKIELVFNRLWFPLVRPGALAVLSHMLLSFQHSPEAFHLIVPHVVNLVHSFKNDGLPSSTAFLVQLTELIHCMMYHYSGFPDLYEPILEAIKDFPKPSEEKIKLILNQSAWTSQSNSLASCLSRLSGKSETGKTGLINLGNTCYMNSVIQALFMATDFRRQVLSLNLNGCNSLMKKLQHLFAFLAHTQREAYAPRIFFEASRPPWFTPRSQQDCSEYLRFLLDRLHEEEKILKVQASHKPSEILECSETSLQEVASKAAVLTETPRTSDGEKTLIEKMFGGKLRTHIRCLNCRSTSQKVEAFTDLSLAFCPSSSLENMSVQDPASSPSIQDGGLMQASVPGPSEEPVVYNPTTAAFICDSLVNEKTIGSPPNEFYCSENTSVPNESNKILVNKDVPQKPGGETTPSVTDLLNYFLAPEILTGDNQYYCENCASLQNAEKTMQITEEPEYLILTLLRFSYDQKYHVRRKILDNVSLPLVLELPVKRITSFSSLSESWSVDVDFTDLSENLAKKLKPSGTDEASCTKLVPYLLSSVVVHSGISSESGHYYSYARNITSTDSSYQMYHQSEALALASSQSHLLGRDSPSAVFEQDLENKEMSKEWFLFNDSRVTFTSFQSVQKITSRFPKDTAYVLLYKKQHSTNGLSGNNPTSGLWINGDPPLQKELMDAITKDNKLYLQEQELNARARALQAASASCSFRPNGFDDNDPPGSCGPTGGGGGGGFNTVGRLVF
Outline: as §1

USP39 = target: T3, USP39 (UniProt Q53GS9)
T3 sequence (whole entry): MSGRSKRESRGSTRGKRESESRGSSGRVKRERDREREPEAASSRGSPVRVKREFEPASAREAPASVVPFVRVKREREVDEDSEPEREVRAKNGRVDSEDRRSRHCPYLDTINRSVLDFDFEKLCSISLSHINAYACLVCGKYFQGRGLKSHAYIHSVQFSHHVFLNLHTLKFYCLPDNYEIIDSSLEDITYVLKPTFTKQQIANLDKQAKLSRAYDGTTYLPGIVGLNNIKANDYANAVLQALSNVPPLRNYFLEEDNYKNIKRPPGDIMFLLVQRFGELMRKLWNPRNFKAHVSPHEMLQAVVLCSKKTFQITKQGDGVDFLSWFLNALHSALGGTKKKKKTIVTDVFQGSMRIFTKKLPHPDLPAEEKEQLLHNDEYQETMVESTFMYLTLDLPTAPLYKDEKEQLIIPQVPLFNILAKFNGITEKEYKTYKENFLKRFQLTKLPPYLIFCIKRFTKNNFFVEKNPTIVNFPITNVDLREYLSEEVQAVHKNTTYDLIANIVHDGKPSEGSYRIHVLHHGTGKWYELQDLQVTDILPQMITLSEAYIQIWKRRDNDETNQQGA
Outline: as §1

USP4 = target: T4, USP4 (UniProt Q13107)
T4 sequence (whole entry): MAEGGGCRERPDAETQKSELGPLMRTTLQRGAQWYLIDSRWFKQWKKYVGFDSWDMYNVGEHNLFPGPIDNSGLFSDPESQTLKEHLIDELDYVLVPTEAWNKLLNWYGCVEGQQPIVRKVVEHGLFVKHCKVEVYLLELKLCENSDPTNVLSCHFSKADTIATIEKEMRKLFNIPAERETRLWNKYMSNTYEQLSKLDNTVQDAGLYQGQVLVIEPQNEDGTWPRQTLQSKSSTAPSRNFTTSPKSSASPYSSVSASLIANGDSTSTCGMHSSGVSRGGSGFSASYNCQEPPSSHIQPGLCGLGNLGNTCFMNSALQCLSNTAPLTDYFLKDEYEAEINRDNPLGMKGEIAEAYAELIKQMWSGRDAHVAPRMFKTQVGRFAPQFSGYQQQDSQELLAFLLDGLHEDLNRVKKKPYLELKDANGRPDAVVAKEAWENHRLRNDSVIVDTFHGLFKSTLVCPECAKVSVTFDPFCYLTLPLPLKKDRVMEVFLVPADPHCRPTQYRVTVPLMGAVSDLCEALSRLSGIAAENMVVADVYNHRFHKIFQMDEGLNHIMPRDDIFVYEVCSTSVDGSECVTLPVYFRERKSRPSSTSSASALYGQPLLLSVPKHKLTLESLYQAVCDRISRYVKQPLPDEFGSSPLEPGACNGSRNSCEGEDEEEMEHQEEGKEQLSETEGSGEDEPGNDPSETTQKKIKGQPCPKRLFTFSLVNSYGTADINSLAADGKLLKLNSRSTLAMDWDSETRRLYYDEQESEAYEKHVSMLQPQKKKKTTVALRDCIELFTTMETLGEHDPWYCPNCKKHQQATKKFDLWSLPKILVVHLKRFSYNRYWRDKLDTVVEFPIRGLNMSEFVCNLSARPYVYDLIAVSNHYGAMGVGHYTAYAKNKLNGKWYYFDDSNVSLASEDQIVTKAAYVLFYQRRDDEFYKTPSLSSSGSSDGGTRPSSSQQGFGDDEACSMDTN
Outline: as §1

Measured: log2 ratio of Biotin-Ahx-Ub-VS probe labelling

Chain of USP34 (Q70CQ2 whole entry, the tested form may be a part): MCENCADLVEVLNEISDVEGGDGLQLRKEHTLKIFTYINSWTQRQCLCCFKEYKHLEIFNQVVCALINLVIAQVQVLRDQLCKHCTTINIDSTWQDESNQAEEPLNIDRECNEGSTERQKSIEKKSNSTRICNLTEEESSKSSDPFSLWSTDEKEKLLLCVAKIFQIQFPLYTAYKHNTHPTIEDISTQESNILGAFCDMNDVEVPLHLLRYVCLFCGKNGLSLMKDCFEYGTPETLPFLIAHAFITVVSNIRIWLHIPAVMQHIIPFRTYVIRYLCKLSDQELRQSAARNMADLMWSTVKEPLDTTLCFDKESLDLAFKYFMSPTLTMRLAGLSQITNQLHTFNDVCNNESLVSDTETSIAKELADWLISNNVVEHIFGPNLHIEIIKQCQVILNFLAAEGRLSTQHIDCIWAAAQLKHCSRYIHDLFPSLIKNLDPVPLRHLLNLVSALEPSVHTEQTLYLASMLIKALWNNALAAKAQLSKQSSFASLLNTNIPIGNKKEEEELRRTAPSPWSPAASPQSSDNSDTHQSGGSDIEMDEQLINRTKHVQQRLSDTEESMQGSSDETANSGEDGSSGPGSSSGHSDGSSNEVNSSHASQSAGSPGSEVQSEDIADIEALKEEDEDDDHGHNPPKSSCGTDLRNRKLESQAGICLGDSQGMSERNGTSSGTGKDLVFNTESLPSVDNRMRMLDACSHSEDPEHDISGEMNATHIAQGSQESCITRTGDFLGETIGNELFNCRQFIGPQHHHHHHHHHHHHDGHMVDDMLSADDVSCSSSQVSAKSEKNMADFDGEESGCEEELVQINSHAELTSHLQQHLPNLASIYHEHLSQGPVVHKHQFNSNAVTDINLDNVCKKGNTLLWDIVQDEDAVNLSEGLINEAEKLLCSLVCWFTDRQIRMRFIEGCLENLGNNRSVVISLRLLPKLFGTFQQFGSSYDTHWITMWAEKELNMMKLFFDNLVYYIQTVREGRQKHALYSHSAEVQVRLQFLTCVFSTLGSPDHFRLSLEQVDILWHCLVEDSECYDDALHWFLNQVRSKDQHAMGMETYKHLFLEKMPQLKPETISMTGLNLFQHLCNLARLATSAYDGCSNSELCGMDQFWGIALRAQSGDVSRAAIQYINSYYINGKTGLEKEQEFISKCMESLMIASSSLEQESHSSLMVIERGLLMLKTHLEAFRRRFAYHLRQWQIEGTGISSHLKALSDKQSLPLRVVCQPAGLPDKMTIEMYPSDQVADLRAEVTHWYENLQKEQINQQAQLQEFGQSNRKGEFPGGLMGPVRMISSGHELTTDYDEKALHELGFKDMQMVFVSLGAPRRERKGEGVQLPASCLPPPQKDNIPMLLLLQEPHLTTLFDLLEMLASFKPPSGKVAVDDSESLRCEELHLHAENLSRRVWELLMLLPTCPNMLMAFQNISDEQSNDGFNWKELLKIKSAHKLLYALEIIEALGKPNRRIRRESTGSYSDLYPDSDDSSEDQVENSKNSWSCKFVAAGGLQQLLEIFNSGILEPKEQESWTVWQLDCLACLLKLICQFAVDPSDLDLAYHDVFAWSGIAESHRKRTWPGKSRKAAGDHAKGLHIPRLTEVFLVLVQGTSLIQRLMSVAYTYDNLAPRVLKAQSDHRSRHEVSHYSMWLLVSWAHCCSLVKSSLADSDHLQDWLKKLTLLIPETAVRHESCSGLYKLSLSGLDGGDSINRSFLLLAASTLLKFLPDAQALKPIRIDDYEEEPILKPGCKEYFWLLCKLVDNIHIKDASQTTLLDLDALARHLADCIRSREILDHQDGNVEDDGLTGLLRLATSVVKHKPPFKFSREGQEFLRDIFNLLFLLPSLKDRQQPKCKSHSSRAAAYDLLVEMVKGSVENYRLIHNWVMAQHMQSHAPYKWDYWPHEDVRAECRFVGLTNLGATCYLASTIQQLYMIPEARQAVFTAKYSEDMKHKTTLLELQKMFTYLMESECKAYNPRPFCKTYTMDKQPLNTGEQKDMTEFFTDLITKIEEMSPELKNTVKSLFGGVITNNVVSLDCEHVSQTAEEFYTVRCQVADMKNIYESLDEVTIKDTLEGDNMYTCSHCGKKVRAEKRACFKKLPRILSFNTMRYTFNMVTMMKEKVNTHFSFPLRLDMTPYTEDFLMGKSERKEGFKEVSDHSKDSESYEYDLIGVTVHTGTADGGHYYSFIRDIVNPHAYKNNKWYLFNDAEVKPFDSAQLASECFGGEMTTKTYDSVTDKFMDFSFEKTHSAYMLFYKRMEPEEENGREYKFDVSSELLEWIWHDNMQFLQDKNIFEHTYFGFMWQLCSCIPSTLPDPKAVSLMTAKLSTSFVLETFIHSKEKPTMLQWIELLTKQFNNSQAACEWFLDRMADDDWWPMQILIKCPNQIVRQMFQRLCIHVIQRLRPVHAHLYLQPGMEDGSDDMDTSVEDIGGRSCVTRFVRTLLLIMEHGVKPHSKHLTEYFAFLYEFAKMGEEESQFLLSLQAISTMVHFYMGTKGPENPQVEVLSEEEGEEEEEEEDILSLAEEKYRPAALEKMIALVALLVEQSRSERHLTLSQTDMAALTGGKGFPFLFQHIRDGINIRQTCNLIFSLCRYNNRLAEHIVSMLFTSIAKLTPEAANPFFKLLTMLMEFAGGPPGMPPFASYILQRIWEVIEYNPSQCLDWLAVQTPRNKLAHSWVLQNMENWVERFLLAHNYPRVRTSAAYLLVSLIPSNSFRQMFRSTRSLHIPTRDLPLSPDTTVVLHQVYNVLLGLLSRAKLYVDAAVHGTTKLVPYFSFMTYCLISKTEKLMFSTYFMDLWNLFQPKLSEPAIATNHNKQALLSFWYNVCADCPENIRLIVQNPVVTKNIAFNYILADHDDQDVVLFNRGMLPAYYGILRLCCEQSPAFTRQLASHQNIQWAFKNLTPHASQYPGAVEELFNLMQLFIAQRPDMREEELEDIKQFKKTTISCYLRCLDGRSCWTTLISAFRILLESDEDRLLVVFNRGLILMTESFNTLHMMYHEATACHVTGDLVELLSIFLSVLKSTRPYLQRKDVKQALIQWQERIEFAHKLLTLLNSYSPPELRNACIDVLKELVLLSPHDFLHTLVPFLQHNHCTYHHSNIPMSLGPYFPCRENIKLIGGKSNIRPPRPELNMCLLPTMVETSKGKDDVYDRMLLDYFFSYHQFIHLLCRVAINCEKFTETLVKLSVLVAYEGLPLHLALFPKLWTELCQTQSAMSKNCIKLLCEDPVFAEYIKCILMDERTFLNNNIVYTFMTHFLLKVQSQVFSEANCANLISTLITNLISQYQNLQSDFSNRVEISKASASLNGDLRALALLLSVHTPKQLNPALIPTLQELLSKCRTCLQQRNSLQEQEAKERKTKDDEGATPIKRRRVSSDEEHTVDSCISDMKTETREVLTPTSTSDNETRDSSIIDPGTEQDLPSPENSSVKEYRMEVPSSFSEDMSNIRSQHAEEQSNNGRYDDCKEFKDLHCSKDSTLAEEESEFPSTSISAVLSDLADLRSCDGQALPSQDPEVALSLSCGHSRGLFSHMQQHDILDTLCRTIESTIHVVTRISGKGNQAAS

O=C(CCl)N1CCOC2(CCC2)CC1
inactive: USP34 -0.139 | USP36 -0.163 | USP38 -0.056 | USP39 0.138 | USP4 -0.409

— the supplement of paper PMC11732987, “Enantioselective OTUD7B fragment discovery through chemoproteomics screening and high-throughput optimisation” (Communications Chemistry, 2025)
